Measurements published in PubChem BioAssay AID1159580 (chemical genetic matrix, 2015).
“And” between values parts separate entries of the source, which are not always exact repeats. Equal values may be shown once. Screen size: about 5,500 compounds; about 2,000 (36%) were called active. About 18% were inconclusive and are not listed. Cut-off read from the data, not from the text of the source: active = normalized growth mostly below about 0.91 (no sharp cut-off); inconclusive = no clear call, values can overlap the other calls; inactive = mostly above about 0.92. The list shows a part of the results. Some compounds were tested as several samples or in several runs, with calls that do not always agree.

Experiment: chemical genetic growth profiling, strain panel (AID 1159580);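 note: tested at 20 µM; growth read once vehicle control cultures reached saturation at 30 °C; 1 = growth at the plate median or of vehicle wells; lower values mean less growth of the strain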
Conditions: growth OD

Measured: normalized growth

O=C(Nc1ccc([N+](=O)[O-])cc1Cl)c1cc(Cl)ccc1O
0.815 (active) and 0.99 (inactive): S. cerevisiae deletion strains, locus YJR075W, strain HOC1, stronger effect = lower value
0.921 (active) and 0.992 (inactive): S. cerevisiae deletion strains, locus YNL322C, strain KRE1, stronger effect = lower value
0.924 (inactive) and 0.687 (active): S. cerevisiae deletion strains, locus YNL153C, strain GIM3, stronger effect = lower value
inactive: S. cerevisiae deletion strains, locus YKL068W, stronger effect = lower value 1 | S. cerevisiae deletion strains, locus YKL085W, strain MDH1 (second series), stronger effect = lower value 1.04 | S. cerevisiae deletion strains, locus YKL085W, strain MDH1, stronger effect = lower value 1.04 | S. cerevisiae deletion strains, locus YKR026C, strain gcn3, stronger effect = lower value 0.978 | S. cerevisiae deletion strains, locus YKR091W, strain srl3, stronger effect = lower value 0.938 | S. cerevisiae deletion strains, locus YLL001W, strain dnm1, stronger effect = lower value 0.971 | S. cerevisiae deletion strains, locus YLL026W, stronger effect = lower value 0.939 | S. cerevisiae deletion strains, locus YLL041C, strain sdh2, stronger effect = lower value 0.931 | S. cerevisiae deletion strains, locus YLR058C, strain SHM2, stronger effect = lower value 0.948 | S. cerevisiae deletion strains, locus YLR102C, strain apc9, stronger effect = lower value 1 | S. cerevisiae deletion strains, locus YLR113W, strain HOG1, stronger effect = lower value 1.01 | S. cerevisiae deletion strains, locus YLR258W, strain gsy2, stronger effect = lower value 0.977 | S. cerevisiae deletion strains, locus YLR268W, strain sec22, stronger effect = lower value 0.964 | S. cerevisiae deletion strains, locus YLR330W, strain CHS5, stronger effect = lower value 0.942 | S. cerevisiae deletion strains, locus YLR342W, strain FKS1, stronger effect = lower value 0.967 | S. cerevisiae deletion strains, locus YLR357W, strain rsc2, stronger effect = lower value 1.02 | S. cerevisiae deletion strains, locus YLR370C, strain arc18, stronger effect = lower value 0.949 | S. cerevisiae deletion strains, locus YLR371W, strain rom2, stronger effect = lower value 1 | S. cerevisiae deletion strains, locus YML016C, strain PPZ1, stronger effect = lower value 0.975 | S. cerevisiae deletion strains, locus YML120C, strain ndi1, stronger effect = lower value 0.975 | S. cerevisiae deletion strains, locus YMR058W, strain fet3, stronger effect = lower value 0.966 | S. cerevisiae deletion strains, locus YMR125W, strain sto1, stronger effect = lower value 0.999 | S. cerevisiae deletion strains, locus YMR129W, stronger effect = lower value 0.937 | S. cerevisiae deletion strains, locus YMR223W, strain ubp8, stronger effect = lower value 1.09 | S. cerevisiae deletion strains, locus YMR263W, strain SAP30, stronger effect = lower value 0.991 | S. cerevisiae deletion strains, locus YNL067W, strain RPL9B, stronger effect = lower value 0.925 | S. cerevisiae deletion strains, locus YNL183C, strain NPR1, stronger effect = lower value 0.933 | S. cerevisiae deletion strains, locus YNL224C, strain SQS1, stronger effect = lower value 0.972 | S. cerevisiae deletion strains, locus YNL248C, strain rpa49, stronger effect = lower value 0.969 | S. cerevisiae deletion strains, locus YNL250W, strain rad50, stronger effect = lower value 1.01 | S. cerevisiae deletion strains, locus YNL271C, strain bni1, stronger effect = lower value 0.999 | S. cerevisiae deletion strains, locus YNL298W, strain CLA4, stronger effect = lower value 1 | S. cerevisiae deletion strains, locus YNL307C, strain MCK1, stronger effect = lower value 0.986 | S. cerevisiae deletion strains, locus YNL322C, strain KRE1 (second series), stronger effect = lower value 1.06 | S. cerevisiae deletion strains, locus YNR049C, strain mso1, stronger effect = lower value 1 | S. cerevisiae deletion strains, locus YOL006C, strain TOP1, stronger effect = lower value 0.632 | S. cerevisiae deletion strains, locus YOL012C, strain htz1 0.729 | S. cerevisiae deletion strains, locus YOR001W, strain rrp6, stronger effect = lower value 0.944 | S. cerevisiae deletion strains, locus YOR061W, strain CKA2, stronger effect = lower value 0.969 | S. cerevisiae deletion strains, locus YOR069W, strain VPS5, stronger effect = lower value 0.96 | S. cerevisiae deletion strains, locus YOR136W, strain idh2, stronger effect = lower value 1.03 | S. cerevisiae deletion strains, locus YOR184W, strain ser1, stronger effect = lower value 1.03 | S. cerevisiae deletion strains, locus YOR231W, strain MKK1, stronger effect = lower value 1.01 | S. cerevisiae deletion strains, locus YOR290C, strain snf2, stronger effect = lower value 0.98 | S. cerevisiae deletion strains, locus YOR316C, strain cot1, stronger effect = lower value 1.02 | S. cerevisiae deletion strains, locus YPL106C, strain sse1, stronger effect = lower value 0.962 | S. cerevisiae deletion strains, locus YPL240C, strain hsp82, stronger effect = lower value 1.01 | S. cerevisiae deletion strains, locus YPL256C, strain CLN2, stronger effect = lower value 0.994 | S. cerevisiae deletion strains, locus YPR119W, strain clb2, stronger effect = lower value 1.06 | S. cerevisiae deletion strains, locus YPR141C, strain kar3, stronger effect = lower value 1.02 | S. cerevisiae deletion strains, locus YPR163C, strain tif3, stronger effect = lower value 1.04 | S. cerevisiae deletion strains, locus YPR167C, strain met16, stronger effect = lower value 1.06 | S. cerevisiae deletion strains, strain wtn01, stronger effect = lower value 1.03 | S. cerevisiae strains, strain wild type, stronger effect = lower value 0.904
active: S. cerevisiae deletion strains, locus YKL009W, strain mrt4, stronger effect = lower value 1.2 [resistant] | S. cerevisiae deletion strains, locus YKL160W, strain elf1, stronger effect = lower value 0.773 | S. cerevisiae deletion strains, locus YKR001C, strain vps1, stronger effect = lower value 0.459 | S. cerevisiae deletion strains, locus YLR027C, strain aat2, stronger effect = lower value 0.92 | S. cerevisiae deletion strains, locus YLR039C, strain RIC1, stronger effect = lower value 0.289 | S. cerevisiae deletion strains, locus YLR221C, strain rsa3, stronger effect = lower value 0.906 | S. cerevisiae deletion strains, locus YLR262C, strain YPT6 (second series), stronger effect = lower value 0.241 | S. cerevisiae deletion strains, locus YLR262C, strain YPT6, stronger effect = lower value 0.193 | S. cerevisiae deletion strains, locus YLR320W, strain mms22, stronger effect = lower value 0.833 | S. cerevisiae deletion strains, locus YLR342W, strain FKS1 (second series), stronger effect = lower value 0.667 | S. cerevisiae deletion strains, locus YLR384C, strain iki3, stronger effect = lower value 1.09 [resistant] | S. cerevisiae deletion strains, locus YLR418C, strain cdc73, stronger effect = lower value 0.793 | S. cerevisiae deletion strains, locus YML124C, strain tub3, stronger effect = lower value 1.17 [resistant] | S. cerevisiae deletion strains, locus YMR078C, strain ctf18, stronger effect = lower value 1.17 [resistant] | S. cerevisiae deletion strains, locus YMR205C, strain PFK2, stronger effect = lower value 0.759 | S. cerevisiae deletion strains, locus YMR231W, strain pep5, stronger effect = lower value 0.901 | S. cerevisiae deletion strains, locus YNL071W, strain lat1, stronger effect = lower value 0.809 | S. cerevisiae deletion strains, locus YNL175C, strain NOP13, stronger effect = lower value 0.868 | S. cerevisiae deletion strains, locus YNL197C, strain WHI3, stronger effect = lower value 0.789 | S. cerevisiae deletion strains, locus YNL209W, strain ssb2, stronger effect = lower value 0.925 | S. cerevisiae deletion strains, locus YNL233W, strain BNI4, stronger effect = lower value 0.803 | S. cerevisiae deletion strains, locus YNR052C, strain pop2, stronger effect = lower value 1.12 [resistant] | S. cerevisiae deletion strains, locus YOL147C, strain pex11, stronger effect = lower value 1.19 [resistant] | S. cerevisiae deletion strains, locus YOR070C, strain gyp1, stronger effect = lower value 0.842 | S. cerevisiae deletion strains, locus YOR080W, strain dia2, stronger effect = lower value 0.904 | S. cerevisiae deletion strains, locus YOR083W, strain WHI5 (second series), stronger effect = lower value 0.751 | S. cerevisiae deletion strains, locus YOR083W, strain WHI5, stronger effect = lower value 0.88 | S. cerevisiae deletion strains, locus YOR106W, strain vam3, stronger effect = lower value 0.843 | S. cerevisiae deletion strains, locus YOR144C, strain elg1, stronger effect = lower value 1.19 [resistant] | S. cerevisiae deletion strains, locus YOR265W, strain rbl2, stronger effect = lower value 0.928 | S. cerevisiae deletion strains, locus YOR270C, strain vph1, stronger effect = lower value 0.666 | S. cerevisiae deletion strains, locus YPL051W, strain arl3, stronger effect = lower value 0.607 | S. cerevisiae deletion strains, locus YPL055C, strain LGE1, stronger effect = lower value 0.731 | S. cerevisiae deletion strains, locus YPL078C, strain atp4, stronger effect = lower value 0.866
0.393 (active) and 0.947 (inactive): S. cerevisiae deletion strains, locus YMR307W, strain GAS1, stronger effect = lower value
